{"source": "ChEMBL document CHEMBL2218924", "about": "“A broad activity screen in support of a chemogenomic map for kinase signalling research and drug discovery” (Biochem J, 2013)"}
{"molecular_target": "Dual specificity mitogen-activated protein kinase kinase 1 (Homo sapiens) (UniProt Q02750)", "sequence (Q02750 whole entry)": "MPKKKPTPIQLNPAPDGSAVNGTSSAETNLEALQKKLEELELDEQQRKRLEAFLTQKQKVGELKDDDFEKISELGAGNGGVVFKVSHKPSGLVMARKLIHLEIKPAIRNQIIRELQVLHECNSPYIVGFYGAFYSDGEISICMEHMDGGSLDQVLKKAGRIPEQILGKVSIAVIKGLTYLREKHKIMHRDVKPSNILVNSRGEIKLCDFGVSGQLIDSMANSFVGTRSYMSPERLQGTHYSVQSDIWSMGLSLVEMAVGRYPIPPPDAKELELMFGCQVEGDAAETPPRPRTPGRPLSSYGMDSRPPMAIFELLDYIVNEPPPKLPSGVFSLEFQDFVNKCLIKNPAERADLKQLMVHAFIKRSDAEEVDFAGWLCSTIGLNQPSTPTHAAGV", "details": "at 1 µM", "units": {"residual activity": "%"}}
{"smiles": "CCn1cnc2c(Nc3cccc(Cl)c3)nc(N[C@@H]3CCCC[C@@H]3N)nc21", "residual activity": 87}
{"smiles": "O=[N+]([O-])/C=C/c1ccc2c(c1)OCO2", "residual activity": 127}
{"smiles": "C[S+]([O-])c1ccc(-c2nc(-c3ccc(F)cc3)c(-c3ccncc3)[nH]2)cc1", "note": "(stereo not drawn)", "residual activity": 113}
{"smiles": "COc1cc2ncnc(Nc3ccc(OCc4ccccc4)cc3)c2cc1OC", "residual activity": 115}
{"smiles": "O=c1[nH]c2ccccc2n1C1CCN(Cc2ccc(-c3nc4cc5[nH]cnc5cc4nc3-c3ccccc3)cc2)CC1", "residual activity": 127}
{"smiles": "O=C1NC(=O)c2c1c1c3ccccc3n3c1c1c2c2ccccc2n1C1CCC3O1", "residual activity": 40}
{"smiles": "CC(C)(C)c1cc(C=C(C#N)C#N)cc(Br)c1O", "residual activity": 113}
{"smiles": "COc1ccc2c(c[n+](C)c3c4cc5c(cc4ccc23)OCO5)c1OC", "residual activity": 125}
{"smiles": "COc1ccc2c(c1)/C(=C/c1cnc[nH]1)C(=O)N2", "residual activity": 62}
{"smiles": "O=C1Nc2ccc3ncsc3c2/C1=C/c1c[nH]cn1", "residual activity": 15}
{"smiles": "c1cc(-c2cnn3cc(-c4ccc(OCCN5CCCCC5)cc4)cnc23)ccn1", "residual activity": 123}
{"molecular_target": "Dual specificity mitogen-activated protein kinase kinase 1 (Homo sapiens) (UniProt Q02750)", "details": "at 10 µM", "units": {"residual activity": "%"}}
{"smiles": "CCn1cnc2c(Nc3cccc(Cl)c3)nc(N[C@@H]3CCCC[C@@H]3N)nc21", "residual activity": 25}
{"smiles": "O=[N+]([O-])/C=C/c1ccc2c(c1)OCO2", "residual activity": 120}
{"smiles": "C[S+]([O-])c1ccc(-c2nc(-c3ccc(F)cc3)c(-c3ccncc3)[nH]2)cc1", "note": "(stereo not drawn)", "residual activity": 110}
{"smiles": "COc1cc2ncnc(Nc3ccc(OCc4ccccc4)cc3)c2cc1OC", "residual activity": 84}
{"smiles": "O=c1[nH]c2ccccc2n1C1CCN(Cc2ccc(-c3nc4cc5[nH]cnc5cc4nc3-c3ccccc3)cc2)CC1", "residual activity": 62}
{"smiles": "O=C1NC(=O)c2c1c1c3ccccc3n3c1c1c2c2ccccc2n1C1CCC3O1", "residual activity": 51}
{"smiles": "CC(C)(C)c1cc(C=C(C#N)C#N)cc(Br)c1O", "residual activity": 96}
{"smiles": "COc1ccc2c(c[n+](C)c3c4cc5c(cc4ccc23)OCO5)c1OC", "residual activity": 119}
{"smiles": "COc1ccc2c(c1)/C(=C/c1cnc[nH]1)C(=O)N2", "residual activity": 11}
{"smiles": "O=C1Nc2ccc3ncsc3c2/C1=C/c1c[nH]cn1", "residual activity": 1}
{"smiles": "c1cc(-c2cnn3cc(-c4ccc(OCCN5CCCCC5)cc4)cnc23)ccn1", "residual activity": 117}
{"molecular_target": "Maternal embryonic leucine zipper kinase (Homo sapiens) (UniProt Q14680)", "sequence (Q14680 whole entry, looked up)": "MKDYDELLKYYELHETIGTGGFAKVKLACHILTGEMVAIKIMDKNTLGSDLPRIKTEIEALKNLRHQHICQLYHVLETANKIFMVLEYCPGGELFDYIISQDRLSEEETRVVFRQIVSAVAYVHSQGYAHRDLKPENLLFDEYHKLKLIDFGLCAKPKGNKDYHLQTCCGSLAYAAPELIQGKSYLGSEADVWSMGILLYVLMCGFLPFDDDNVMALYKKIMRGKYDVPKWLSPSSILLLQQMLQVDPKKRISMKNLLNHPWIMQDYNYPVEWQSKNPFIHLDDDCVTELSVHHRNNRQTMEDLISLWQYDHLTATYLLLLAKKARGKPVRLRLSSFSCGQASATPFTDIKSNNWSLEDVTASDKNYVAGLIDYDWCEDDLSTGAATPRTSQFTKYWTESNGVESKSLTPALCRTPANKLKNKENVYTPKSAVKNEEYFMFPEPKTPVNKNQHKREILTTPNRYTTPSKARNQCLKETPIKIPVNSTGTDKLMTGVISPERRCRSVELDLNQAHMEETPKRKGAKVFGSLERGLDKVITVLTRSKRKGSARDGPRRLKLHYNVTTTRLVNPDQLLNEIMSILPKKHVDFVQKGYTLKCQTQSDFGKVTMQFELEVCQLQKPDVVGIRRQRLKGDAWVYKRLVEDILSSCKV", "details": "at 1 µM", "units": {"residual activity": "%"}}
{"smiles": "CCn1cnc2c(Nc3cccc(Cl)c3)nc(N[C@@H]3CCCC[C@@H]3N)nc21", "residual activity": 59}
{"smiles": "O=[N+]([O-])/C=C/c1ccc2c(c1)OCO2", "residual activity": 78}
{"smiles": "O=C1c2ccccc2-c2nc3nnnn3nc21", "residual activity": 67}
{"smiles": "N/C(=N\\[N+](=O)[O-])N/N=C\\c1ccc(-c2cccc([N+](=O)[O-])c2)o1", "residual activity": 92}
{"smiles": "C[S+]([O-])c1ccc(-c2nc(-c3ccc(F)cc3)c(-c3ccncc3)[nH]2)cc1", "note": "(stereo not drawn)", "residual activity": 107}
{"smiles": "COc1cc2ncnc(Nc3ccc(OCc4ccccc4)cc3)c2cc1OC", "residual activity": 79}
{"smiles": "O=c1[nH]c2ccccc2n1C1CCN(Cc2ccc(-c3nc4cc5[nH]cnc5cc4nc3-c3ccccc3)cc2)CC1", "residual activity": 94}
{"smiles": "O=C1NC(=O)c2c1c1c3ccccc3n3c1c1c2c2ccccc2n1C1CCC3O1", "residual activity": 55}
{"smiles": "COc1ccc2c(c[n+](C)c3c4cc5c(cc4ccc23)OCO5)c1OC", "residual activity": 84}
{"smiles": "COC(=O)[C@@]1(O)C[C@H]2O[C@]1(C)n1c3ccccc3c3c4c(c5c6ccccc6n2c5c31)C(=O)NC4", "residual activity": 1}
{"smiles": "COc1ccc2c(c1)/C(=C/c1cnc[nH]1)C(=O)N2", "residual activity": 24}
{"smiles": "O=C1Nc2ccc3ncsc3c2/C1=C/c1c[nH]cn1", "residual activity": 6}
{"smiles": "c1cc(-c2cnn3cc(-c4ccc(OCCN5CCCCC5)cc4)cnc23)ccn1", "residual activity": 5}
{"smiles": "CC(C)[C@H](CO)Nc1nc(Nc2cccc(Cl)c2)c2ncn(C(C)C)c2n1", "residual activity": 66}
{"smiles": "COc1cc(OC)c(/C=C2\\C(=O)Nc3ccccc32)c(OC)c1", "residual activity": 104}
{"molecular_target": "Maternal embryonic leucine zipper kinase (Homo sapiens) (UniProt Q14680)", "details": "at 10 µM", "units": {"residual activity": "%"}}
{"smiles": "CCn1cnc2c(Nc3cccc(Cl)c3)nc(N[C@@H]3CCCC[C@@H]3N)nc21", "residual activity": 18}
{"smiles": "O=[N+]([O-])/C=C/c1ccc2c(c1)OCO2", "residual activity": 84}
{"smiles": "O=C1c2ccccc2-c2nc3nnnn3nc21", "residual activity": 33}
{"smiles": "N/C(=N\\[N+](=O)[O-])N/N=C\\c1ccc(-c2cccc([N+](=O)[O-])c2)o1", "residual activity": 85}
{"smiles": "C[S+]([O-])c1ccc(-c2nc(-c3ccc(F)cc3)c(-c3ccncc3)[nH]2)cc1", "note": "(stereo not drawn)", "residual activity": 84}
{"smiles": "COc1cc2ncnc(Nc3ccc(OCc4ccccc4)cc3)c2cc1OC", "residual activity": 77}
{"smiles": "CCc1nc(-c2ccc(OC)cc2)[nH]c1-c1ccncc1", "residual activity": 65}
{"smiles": "O=c1[nH]c2ccccc2n1C1CCN(Cc2ccc(-c3nc4cc5[nH]cnc5cc4nc3-c3ccccc3)cc2)CC1", "residual activity": 65}
{"smiles": "O=C1NC(=O)c2c1c1c3ccccc3n3c1c1c2c2ccccc2n1C1CCC3O1", "residual activity": 72}
{"smiles": "COc1ccc2c(c[n+](C)c3c4cc5c(cc4ccc23)OCO5)c1OC", "residual activity": 31}
{"smiles": "COC(=O)[C@@]1(O)C[C@H]2O[C@]1(C)n1c3ccccc3c3c4c(c5c6ccccc6n2c5c31)C(=O)NC4", "residual activity": -1}
{"smiles": "COc1ccc2c(c1)/C(=C/c1cnc[nH]1)C(=O)N2", "residual activity": 3}
{"smiles": "O=C1Nc2ccc3ncsc3c2/C1=C/c1c[nH]cn1", "residual activity": 1}
{"smiles": "c1cc(-c2cnn3cc(-c4ccc(OCCN5CCCCC5)cc4)cnc23)ccn1", "residual activity": -1}
{"smiles": "CC(C)[C@H](CO)Nc1nc(Nc2cccc(Cl)c2)c2ncn(C(C)C)c2n1", "residual activity": 18}
{"smiles": "COc1cc(OC)c(/C=C2\\C(=O)Nc3ccccc32)c(OC)c1", "residual activity": 77}
